Laboratory results published in PubChem BioAssay (NCATS).
Results filed as inconclusive are left out. Activity calls are given as the source filed them. Unless noted, the call rests on the fitted dose curve; in most records, active means well fitted curve in the direction sought with a large enough effect; inconclusive means small, poorly fitted or top-dose-only effect, or another doubt; inactive means no such curve, though single readings can be large; an effect the other way counts as inactive or inconclusive.

Tests used:
[1] = qHTS for differential inhibitors of proliferation of Plasmodium falciparum line HB3 (AID 1886); details: series mostly up to 28.7 µM;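 further: parasites grown with compound for 72 h before SYBR Green readout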
[2] = target: Ferritin light chain (Equus caballus) (UniProt P02791); test: qHTS Validation Assay for Identification of Novel General Anesthetics (AID 2323); details: horse apoferritin, anesthetic-site fluorescent probe displacement; series mostly up to 76.9 µM
Summary of the method: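 Competitive displacement of the profluorescent anesthetic 1-AMA (50% saturated, PBS) from 10 uM apoferritin, 10 min, room temperature. Activity is normalized 380/535 nm fluorescence; concentration-response fitted with a four-parameter Hill equation.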

[3] = target: ATP-dependent DNA helicase Q1 (Homo sapiens) (UniProt P46063); test: qHTS Validation Assay for Inhibitors of RecQ-Like Dna Helicase 1 (RECQ1) (AID 2353); details: recombinant RECQ1 helicase DNA unwinding assay; series mostly up to 25.6 µM
Summary of the method: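 RECQ1T1 50 nM; forked duplex (20 bp + 30-nt ss tails) 200 nM, ATP 2 mM final; pH 8.0, 2 mM MgCl2, 2.5 ug/ml poly(dI-dC); 15 min compound preincubation; discontinuous kinetic read over 2 h at RT.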

[4] = Validation screen for small molecules that induce DNA re-replication in MCF 10A normal breast cells (AID 463097); details: MCF 10A cells, DNA re-replication phenotype imaging; series mostly up to 46.1 µM; further: nearly all actives have a fitted effect of over 60% in size
Summary of the method: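 Read-out is Hoechst total nuclear intensity by fluorescence scanning imager, flagging increased high-DNA-content nuclei. Compounds were incubated with MCF 10A cells for 48 hr (37 C, 5% CO2) before 40 min staining.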

[5] = Quantitative high throughput screen for delayed death inhibitors of the malarial parasite plastid, 96 hour incubation (AID 488745); details: Plasmodium falciparum growth; series mostly up to 28.7 µM; further: nearly all actives have a fitted effect of over 70% in size
Summary of the method: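 Two-generation (96 h) exposure of luciferase-reporter P. falciparum in erythrocytes, 2% hematocrit, 0.1% parasitemia final, 37 C, 5% CO2, RPMI 1640 with 0.5% Albumax. Growth inhibition scored by reduced luminescence.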

[6] = Quantitative high throughput screen for delayed death inhibitors of the malarial parasite plastid, 48 hour incubation (AID 488752); details: Plasmodium falciparum growth; series mostly up to 28.7 µM; further: nearly all actives have a fitted effect of over 65% in size
Summary of the method: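 Cultures: infected erythrocytes at final 2% hematocrit and 0.1% parasitemia in Albumax-supplemented RPMI. Parasites express integrated firefly luciferase. Incubation with compound lasts 48 h before luminescent detection of remaining reporter activity.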

[7] = target: M-phase phosphoprotein 8 (Homo sapiens) (UniProt Q99549); test: qHTS Validation Assay for Inhibitors for MPP8 Chromodomain Interactions with Methylated Histone Tails (AID 488949); details: AlphaScreen MPP8 binding to H3K9me3 peptide; series mostly up to 57.1 µM;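 further: AlphaScreen signal from MPP8 chromodomain bound to biotinylated H3K9me3 peptide; top concentration of the series differs between compounds; nearly all actives have a fitted effect of over 55% in size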
Summary of the method: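 AlphaScreen proximity signal from streptavidin donor and Ni-chelate acceptor beads (10 ug/mL each) reported binding of MPP8 to trimethyl-K9 H3(1-18) peptide, both at 50 nM. The complex formed 30 min before a 30 min compound exposure at room temperature, in PBS pH 7.4.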

[8] = Cytometric Cell-Based qHTS for Inhibitors of the mTORC1 Signaling Pathway in MEF (Tsc2-/-, p53-/-) Cells (AID 2660); details: mTORC1 pathway cytometry; series mostly up to 38.3 µM;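 further: Tsc2 and p53 null MEFs carrying empty vector with compound for 24 h; percent of cells above a phospho-rpS6 to PI ratio cutoff in each well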
Summary of the method: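 Immunofluorescence qHTS of rpS6 Ser235/236 phosphorylation: MEFs (Tsc2-/-, p53-/-) treated 24 h, 37 C, in DMEM + 10% FBS. Alexa-488 signal normalized to PI count, referenced to rapamycin (7.5 nM) and DMSO; PI cell number recorded for viability.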

[9] = High Content Imaging Cell-Based qHTS for Inhibitors of the mTORC1 Signaling Pathway in MEF (Tsc2-/-, p53-/-) Cells (AID 2666); details: at 38.3 µM (top of the series);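 further: percent of cells scored positive for phospho-rpS6 Ser235/236 immunostaining by imaging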
Summary of the method: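 Tsc2-/-, p53-/- MEFs (empty-vector stable) grown in DMEM + 10% FBS were exposed to compounds for 24 hrs at 37 degree Celsius, fixed, and stained with Alexa-488 anti-phospho-rpS6 Ser235/236 plus Hoechst. Imaging gave the percentage of positive cells per well.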

[10] = High Content Imaging Cell-Based qHTS for Inhibitors of the mTORC1 Signaling Pathway in MEF Cells (AID 2667); details: series mostly up to 38.3 µM;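 further: Tsc2-/- p53-/- MEFs stably re-expressing wild-type Tsc2 exposed 24 h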
Summary of the method: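 Tsc2-/-, p53-/- MEFs stably re-expressing WT Tsc2, grown in DMEM + 10% FBS, were treated with compounds for 24 hrs at 37 degree Celsius, fixed, and stained with Alexa-488 phospho-rpS6 Ser235/236 antibody plus Hoechst; results given as % positive cells.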

[11] = Cytometry Cell-Based qHTS for Inhibitors of the mTORC1 Signaling Pathway in MEF cells (AID 2668); details: mTORC1 pathway readout; series mostly up to 38.3 µM;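 further: Tsc2-/- p53-/- mouse embryonic fibroblasts stably re-expressing wild-type Tsc2; percent cells positive for phospho-rpS6 Ser235/236 relative to propidium iodide stain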
Summary of the method: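 Phospho-rpS6 (Ser235/236) immunofluorescence over PI signal, scored as % positive cells using thresholds from 7.5 nM rapamycin and DMSO wells, after 24 h compound exposure of WT-Tsc2-rescued Tsc2-/-, p53-/- MEFs. PI cell count recorded for viability.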

[12] = target: Ubiquitin carboxyl-terminal hydrolase 2 (Homo sapiens) (UniProt O75604); test: qHTS Validation Assay for Inhibitors of Ubiquitin-specific Protease USP2a Using CHOP2 as the Reporter (AID 463106); details: USP2a cleavage of CHOP2 reporter, enzymatic; series mostly up to 38.3 µM
Summary of the method: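 Readout was coupled fluorescence (Ex 485/Em 531 nm), read 60 min after adding 25 nM final Ub-CHOP2 and 25 nM reporter substrate. Beforehand, 10 nM final USP2 core had 30 min at RT with compound in pH 8.0 buffer. Curves were fitted after normalization to NEM and flagged for artifacts using time-zero reads.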

[13] = target: DNA polymerase III PolC-type (Bacillus subtilis (strain 168)) (UniProt P13267); test: qHTS Validation Assay for the Inhibitors of DNA Replication in Gram-Positive Bacteria (AID 485295); details: Gram-positive bacterial DNA replication assay; series mostly up to 57.1 µM;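 further: reconstituted holoenzyme with PolC plus beta clamp SSB and primase; PicoGreen fluorescence of double-stranded DNA made on primed circular M13 template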
Summary of the method: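 Double-stranded DNA product detected by PicoGreen fluorescence after EDTA quench. Compound incubated with B. subtilis holoenzyme (PolC, beta subunit, SSB, primase) before substrate addition; primed replication of M13Gori with dNTPs and NTPs at room temperature; DMSO defines 0% inhibition.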

[14] = target: Tumor susceptibility gene 101 protein (Homo sapiens) (UniProt Q99816); test: qHTS Validation Assay for Iinhibitors of HIV-1 Budding by Blocking the Interaction of PTAP/TSG101 (AID 485342; calls by dose curve); details: TSG101-PTAP binding, fluorescence polarization, 4-point titration; series mostly up to 115 µM
Summary of the method: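 Fluorescence polarization of 50 nM FITC-PTAP peptide bound to 10 uM Tsg101 binding domain was read after 20 min room-temperature incubation with compounds, in 10 mM HEPES pH 7.5, 0.15 M NaCl, 0.01% Tween 20.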

[15] = qHTS Validation Assay to Find Inhibitors of Chronic Active B-Cell Receptor Signaling (AID 485345; active means well fitted curve in the direction sought with a large enough effect in the main read-out, with a control signal flat, not every such curve was filed as active); details: ABC-DLBCL cells, chronic BCR signaling reporter, CBG luciferase; series mostly up to 46.1 µM
Summary of the method: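 Read-out: ratio of filter-corrected green (IkappaBalpha fusion) to red (native) luciferase signal in doxycycline-induced TMD8 cells after 4 h at 37C. Titration spanned 46 uM–3 nM; Data were normalised to basal cells and 10 uM MG-132 wells.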

[16] = target: Beta-2 adrenergic receptor (Homo sapiens) (UniProt P07550); test: qHTS validation assay of beta-arrestin-biased ligands of beta2-adrenergic receptor (AID 485366); details: cell-based beta-arrestin recruitment to ADRB2, qHTS; series mostly up to 46.1 µM
Summary of the method: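 Agonism was measured as beta-arrestin recruitment to recombinant beta2-AR, releasing tTA to drive luciferase. Cells were exposed for 18 hr at 37 degrees C to a series up to 46 microM. %Activity from corrected luminescence gave concentration-response curves.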

[17] = target: Thioredoxin reductase 1, cytoplasmic (Rattus norvegicus) (UniProt O89049); test: qHTS Assay for Substrates of Mammalian Selenoprotein Thioredoxin Reductase 1 (TrxR1) (AID 488772); details: purified TrxR1, NADPH consumption substrate assay; series mostly up to 57.1 µM;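 further: a drop in NADPH fluorescence below the no-compound background marks a TrxR1 substrate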
Summary of the method: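 In this dual-purpose format, potential substrates are identified from the first fluorescence read after selenite addition, not from the 8-minute delta. Rat enzyme is preincubated with NADPH and then with compound at ~22 deg C.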

[18] = target: Thioredoxin reductase 1, cytoplasmic (Rattus norvegicus) (UniProt O89049); test: qHTS Assay for Inhibitors of Mammalian Selenoprotein Thioredoxin Reductase 1 (TrxR1) (AID 488773); details: purified TrxR1 enzyme activity; series mostly up to 57.1 µM;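 further: drop in NADPH fluorescence over an 8 min run after selenite addition; nearly all actives have a fitted effect of over 40% in size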
Summary of the method: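 Inhibition is scored from the loss of NADPH fluorescence between first and last reads of an 8-min kinetic run. Selenite (400 uM) was the substrate, added after 15 min compound preincubation at room temperature.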

[19] = target: Flap endonuclease 1 (Homo sapiens) (UniProt P39748); test: qHTS Validation Assay for the Inhibitors of Human Flap endonuclease 1 (FEN1) (AID 488816); details: FEN1 nuclease activity, fluorogenic DNA substrate; series mostly up to 57.1 µM
Summary of the method: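 qHTS format: compounds and 10 nM FEN1 incubated 15 min at room temperature before adding 50 nM substrate. Cleavage followed by reads at 0 and 15 min; normalized data fitted to a four-parameter Hill curve.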

[20] = target: Chromobox protein homolog 1 (Homo sapiens) (UniProt P83916); test: qHTS Validation Assay for Inhibitors of HP1-beta Chromodomain Interactions with Methylated Histone Tails (AID 488953); details: HP1-beta chromodomain / methylated histone peptide binding assay; series mostly up to 114 µM;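 further: loss of AlphaScreen luminescence from HP1-beta binding biotinylated H3K9me3 peptide; nearly all actives have a fitted effect of over 50% in size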
Summary of the method: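 Compounds pinned into a preassembled complex of HP1-beta and trimethyl-K9 histone H3(1-18) biotin peptide (50 nM each; PBS pH 7.4, 0.01% Tween-20). After 30 min, bead-based AlphaScreen detection followed.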

Measured: outcome

Thioredoxin reductase 1, cytoplasmic (Rattus norvegicus), sequence (O89049 whole entry, looked up): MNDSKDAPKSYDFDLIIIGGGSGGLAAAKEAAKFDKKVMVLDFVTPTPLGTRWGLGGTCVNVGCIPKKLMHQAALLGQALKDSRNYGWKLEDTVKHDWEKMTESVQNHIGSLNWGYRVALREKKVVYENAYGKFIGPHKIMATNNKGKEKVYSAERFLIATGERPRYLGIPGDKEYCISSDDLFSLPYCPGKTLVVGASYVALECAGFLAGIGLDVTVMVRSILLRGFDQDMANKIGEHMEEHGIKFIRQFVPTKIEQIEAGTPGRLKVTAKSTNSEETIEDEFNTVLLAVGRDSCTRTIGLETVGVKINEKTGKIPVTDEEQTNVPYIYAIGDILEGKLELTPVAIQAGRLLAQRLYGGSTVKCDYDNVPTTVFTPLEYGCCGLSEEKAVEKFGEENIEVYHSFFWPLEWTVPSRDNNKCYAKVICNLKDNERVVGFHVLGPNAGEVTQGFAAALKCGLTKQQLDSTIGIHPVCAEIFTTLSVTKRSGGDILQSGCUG
M-phase phosphoprotein 8 (Homo sapiens), sequence (Q99549 whole entry, looked up): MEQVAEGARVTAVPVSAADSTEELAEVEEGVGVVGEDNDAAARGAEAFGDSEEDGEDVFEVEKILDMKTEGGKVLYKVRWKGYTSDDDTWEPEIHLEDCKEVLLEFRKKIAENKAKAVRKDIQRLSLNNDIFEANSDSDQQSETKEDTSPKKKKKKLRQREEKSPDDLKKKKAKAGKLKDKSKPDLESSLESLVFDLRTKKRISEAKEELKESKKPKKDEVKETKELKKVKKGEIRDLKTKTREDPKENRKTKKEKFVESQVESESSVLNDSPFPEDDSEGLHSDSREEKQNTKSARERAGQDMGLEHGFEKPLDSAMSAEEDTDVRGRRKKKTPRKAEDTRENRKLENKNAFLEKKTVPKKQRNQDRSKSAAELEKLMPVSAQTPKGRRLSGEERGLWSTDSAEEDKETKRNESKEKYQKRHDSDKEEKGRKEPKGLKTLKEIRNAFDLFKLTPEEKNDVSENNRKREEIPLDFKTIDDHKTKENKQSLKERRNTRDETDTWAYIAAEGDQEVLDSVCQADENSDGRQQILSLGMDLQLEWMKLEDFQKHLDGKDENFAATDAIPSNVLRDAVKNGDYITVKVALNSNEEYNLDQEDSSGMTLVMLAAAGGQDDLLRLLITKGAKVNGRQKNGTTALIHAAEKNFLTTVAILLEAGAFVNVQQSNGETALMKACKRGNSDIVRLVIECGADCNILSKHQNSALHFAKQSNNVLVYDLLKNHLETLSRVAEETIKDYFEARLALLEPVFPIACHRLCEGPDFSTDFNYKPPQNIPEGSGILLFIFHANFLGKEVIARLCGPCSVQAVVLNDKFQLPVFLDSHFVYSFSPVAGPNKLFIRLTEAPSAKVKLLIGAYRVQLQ
Tumor susceptibility gene 101 protein (Homo sapiens), sequence (Q99816 whole entry, looked up, the tested form may be a part): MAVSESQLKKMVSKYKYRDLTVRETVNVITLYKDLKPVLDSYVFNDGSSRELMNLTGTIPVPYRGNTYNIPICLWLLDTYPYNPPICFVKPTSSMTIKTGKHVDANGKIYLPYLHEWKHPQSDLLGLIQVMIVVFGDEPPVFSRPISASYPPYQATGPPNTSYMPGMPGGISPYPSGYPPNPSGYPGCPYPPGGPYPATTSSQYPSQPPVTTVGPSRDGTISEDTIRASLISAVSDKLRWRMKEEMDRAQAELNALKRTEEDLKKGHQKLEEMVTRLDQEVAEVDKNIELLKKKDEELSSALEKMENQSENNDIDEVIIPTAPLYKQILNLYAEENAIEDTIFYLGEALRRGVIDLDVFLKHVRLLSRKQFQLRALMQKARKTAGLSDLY
DNA polymerase III PolC-type (Bacillus subtilis (strain 168)), sequence (P13267 whole entry, looked up): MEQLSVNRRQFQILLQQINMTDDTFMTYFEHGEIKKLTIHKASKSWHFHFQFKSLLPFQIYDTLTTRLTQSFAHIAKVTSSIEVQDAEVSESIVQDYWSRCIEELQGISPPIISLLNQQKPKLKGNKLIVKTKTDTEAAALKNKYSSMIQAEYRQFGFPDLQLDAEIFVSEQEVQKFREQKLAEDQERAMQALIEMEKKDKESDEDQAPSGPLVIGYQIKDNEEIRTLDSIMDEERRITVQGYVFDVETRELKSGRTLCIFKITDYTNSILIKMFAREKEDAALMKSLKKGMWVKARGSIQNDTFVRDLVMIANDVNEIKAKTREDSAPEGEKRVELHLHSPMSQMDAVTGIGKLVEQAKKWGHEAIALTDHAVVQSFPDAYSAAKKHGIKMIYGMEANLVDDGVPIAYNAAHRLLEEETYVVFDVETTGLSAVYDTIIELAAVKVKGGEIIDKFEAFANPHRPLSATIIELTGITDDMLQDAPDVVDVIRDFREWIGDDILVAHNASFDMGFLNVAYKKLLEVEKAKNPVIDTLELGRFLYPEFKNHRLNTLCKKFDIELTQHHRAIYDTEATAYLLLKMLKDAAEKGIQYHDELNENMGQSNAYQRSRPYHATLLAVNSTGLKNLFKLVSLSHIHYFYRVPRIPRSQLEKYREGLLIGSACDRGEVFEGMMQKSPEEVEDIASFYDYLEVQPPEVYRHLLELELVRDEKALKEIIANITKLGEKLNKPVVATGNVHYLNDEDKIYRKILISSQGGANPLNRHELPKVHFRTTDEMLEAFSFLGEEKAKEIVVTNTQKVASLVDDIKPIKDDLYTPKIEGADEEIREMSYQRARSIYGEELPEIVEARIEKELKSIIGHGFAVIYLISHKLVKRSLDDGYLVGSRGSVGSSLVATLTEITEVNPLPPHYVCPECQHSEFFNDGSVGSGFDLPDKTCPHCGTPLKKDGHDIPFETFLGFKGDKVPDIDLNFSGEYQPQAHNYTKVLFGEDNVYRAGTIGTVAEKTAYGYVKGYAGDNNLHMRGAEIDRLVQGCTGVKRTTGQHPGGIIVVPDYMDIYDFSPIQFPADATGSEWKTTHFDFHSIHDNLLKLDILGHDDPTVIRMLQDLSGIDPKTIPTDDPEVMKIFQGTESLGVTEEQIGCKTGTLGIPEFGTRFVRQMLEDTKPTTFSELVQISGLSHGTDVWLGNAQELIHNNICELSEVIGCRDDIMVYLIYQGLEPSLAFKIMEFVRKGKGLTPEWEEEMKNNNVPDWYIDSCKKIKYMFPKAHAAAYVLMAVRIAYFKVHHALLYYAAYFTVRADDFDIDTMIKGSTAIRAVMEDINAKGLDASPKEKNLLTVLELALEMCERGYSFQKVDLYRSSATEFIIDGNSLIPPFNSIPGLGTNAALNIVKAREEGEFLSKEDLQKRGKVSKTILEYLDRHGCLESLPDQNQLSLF
Flap endonuclease 1 (Homo sapiens), sequence (P39748 whole entry, looked up): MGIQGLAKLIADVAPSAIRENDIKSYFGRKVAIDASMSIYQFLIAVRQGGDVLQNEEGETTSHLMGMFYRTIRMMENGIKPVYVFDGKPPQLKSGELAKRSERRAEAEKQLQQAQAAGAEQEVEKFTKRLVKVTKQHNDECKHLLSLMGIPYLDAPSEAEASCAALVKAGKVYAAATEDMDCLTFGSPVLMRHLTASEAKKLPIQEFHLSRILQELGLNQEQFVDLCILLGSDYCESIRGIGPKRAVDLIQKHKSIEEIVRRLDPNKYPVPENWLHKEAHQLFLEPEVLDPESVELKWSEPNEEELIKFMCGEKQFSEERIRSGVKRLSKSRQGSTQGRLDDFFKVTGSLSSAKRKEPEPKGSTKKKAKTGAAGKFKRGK
Beta-2 adrenergic receptor (Homo sapiens), sequence (P07550 whole entry, looked up): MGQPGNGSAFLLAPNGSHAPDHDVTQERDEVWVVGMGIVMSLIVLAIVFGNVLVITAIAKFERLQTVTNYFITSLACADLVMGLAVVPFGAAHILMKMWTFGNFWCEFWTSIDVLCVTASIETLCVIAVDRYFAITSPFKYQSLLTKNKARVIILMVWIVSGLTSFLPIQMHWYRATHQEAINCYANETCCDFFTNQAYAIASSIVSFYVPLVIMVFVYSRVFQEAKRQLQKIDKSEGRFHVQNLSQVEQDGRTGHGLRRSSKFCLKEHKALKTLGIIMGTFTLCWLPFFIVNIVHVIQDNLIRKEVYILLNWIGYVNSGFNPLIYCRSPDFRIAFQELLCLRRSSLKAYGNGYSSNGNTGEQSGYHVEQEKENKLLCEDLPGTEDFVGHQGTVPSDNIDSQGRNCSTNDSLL
Ubiquitin carboxyl-terminal hydrolase 2 (Homo sapiens), sequence (O75604 whole entry, looked up): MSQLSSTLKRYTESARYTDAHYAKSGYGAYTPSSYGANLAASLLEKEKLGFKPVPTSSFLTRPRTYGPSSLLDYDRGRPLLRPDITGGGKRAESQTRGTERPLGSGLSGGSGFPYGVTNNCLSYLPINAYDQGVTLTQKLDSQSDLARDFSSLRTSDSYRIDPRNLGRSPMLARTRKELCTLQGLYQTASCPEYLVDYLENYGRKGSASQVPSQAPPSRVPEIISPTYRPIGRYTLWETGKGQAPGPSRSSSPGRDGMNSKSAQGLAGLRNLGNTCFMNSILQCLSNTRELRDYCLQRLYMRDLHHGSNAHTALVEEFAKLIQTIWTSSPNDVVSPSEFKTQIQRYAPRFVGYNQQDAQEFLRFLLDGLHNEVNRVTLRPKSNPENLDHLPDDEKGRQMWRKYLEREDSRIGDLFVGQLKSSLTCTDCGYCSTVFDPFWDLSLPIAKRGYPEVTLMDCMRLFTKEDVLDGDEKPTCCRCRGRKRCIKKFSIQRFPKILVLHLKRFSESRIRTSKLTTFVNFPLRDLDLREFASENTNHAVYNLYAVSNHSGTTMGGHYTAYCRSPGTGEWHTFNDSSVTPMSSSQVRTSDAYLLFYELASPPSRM
Chromobox protein homolog 1 (Homo sapiens), sequence (P83916 whole entry, looked up): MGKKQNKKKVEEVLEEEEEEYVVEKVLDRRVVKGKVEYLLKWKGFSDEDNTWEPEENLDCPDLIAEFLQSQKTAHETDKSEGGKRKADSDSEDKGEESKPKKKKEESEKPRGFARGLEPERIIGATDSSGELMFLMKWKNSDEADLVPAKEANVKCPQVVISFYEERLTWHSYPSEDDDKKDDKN
Ferritin light chain (Equus caballus), sequence (P02791 2-175 limits assumed): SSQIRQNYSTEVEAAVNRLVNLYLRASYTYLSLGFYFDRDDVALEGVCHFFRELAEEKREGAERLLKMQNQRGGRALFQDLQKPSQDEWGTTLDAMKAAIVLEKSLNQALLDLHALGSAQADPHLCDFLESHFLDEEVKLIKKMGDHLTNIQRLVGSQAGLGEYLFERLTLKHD

CCNC(=O)[C@H]1O[C@@H](n2cnc3c(N)nc(NCCc4ccc(CCC(=O)O)cc4)nc32)[C@H](O)[C@H]1O
inactive: [1] | [2] | [3] | [4] | [5] | [6] | [7]

C[C@H]1O[C@@H](n2cc(F)c(=O)[nH]c2=O)[C@H](O)[C@H]1O
inactive: [8] | [9] | [10] | [11] | [12] | [13] | [14] | [15] | [16] | [17] | [18] | [19] | [7] | [20]

C=CCc1cccc(C=NNC(=O)CN2CCN(Cc3ccccc3)CC2)c1O
inactive: [8] | [9] | [10] | [12] | [13] | [14] | [15] | [16] | [17] | [18] | [19] | [7] | [20]
